# Out of some 420,000 compounds screened, about 64,000 (15%) were called active. Not shown: some 27% with an inconclusive outcome. Only a sample is shown. Values without a mark were called inactive. Calls follow the shape of the dose curve; as a rule, active = well fitted inhibition curve with a large enough effect; inconclusive = small, poorly fitted or top-dose-only effect; inactive = flat fitted curve, though single readings scatter.
# Experiment: qHTS for Inhibitors of human tyrosyl-DNA phosphodiesterase 1 (TDP1): qHTS in cells in absence of CPT; also: nearly all actives have a fitted effect of over 55% in size
# Details: DT40 Tdp1-/- hTDP1 cells, no CPT, ATP luminescence, 48 h; activity change, negative = growth inhibition: at 46.2 µM (top of the series)
# Excerpt: Human tyrosyl-DNA phosphodiesterase 1 (TDP1) is a novel repair gene, and we propose to use it as a new target for anticancer drug development. TDP1 is not an essential protein, but under treatment with topoisomerase I poison (camptothecin: CPT), TDP1 works as a critical factor for cell survival. To directly identify novel TDP1 inhibitors active in a cellular environment, we have knocked-out the Tdp1 gene in chicken DT40 cells (Tdp1-/-) and generated a complemented counterpart cells that contains a stable transfection of the human TDP1 gene (Tdp1-/-;hTDP1 cells). For the primary screen, Tdp1-/-;hTDP1 cells will be exposed to small molecules in the presence or absence of CPT, and their growth kinetics will be evaluated after 48 hours by measuring ATP activity. […] The hit compounds will then be evaluated in the presence or absence of CPT using Tdp1-/- cells. […] In tertiary assays, biochemical gel-based assays will be used to assess whether the hit compounds specifically target TDP1.
# To this end, we have screened this cell line against the MLSMR in two primary screens. In one screen we add CPT and in the other we screen in the absence of CPT; this AID represents the screen where CPT was absent.
# NIH Chemical Genomics Center [NCGC]
# NIH Molecular Libraries Probe Centers Network [MLPCN]
# Assay Submitter (PI): Yves Pommier, NCI
# DT40-hTDP1 cells without 20 nM Camptothecin (add 20 microL of DMSO in 1 L of cell culture medium) were dispensed at 400 cells/5microL/well in tissue culture treated 1536-well white wall/solid bottom assay plates (Greiner Bio-One North America, NC, U.S.A.) using a Multidrop Combi 8 channel dispenser (Thermo Fisher, Waltham, MA, USA). 23 nL compounds and controls were transferred using the pin tool (Kalypsys, San Diego, CA, USA) to the assay plates. The assay plates were then incubated at 37 masculineC for a minimum 48 hr. Three microL of Cell Titer Glo solution was added to the plates and incubated at RT in dark for 30 min. Luminescence was read using ViewLux (Perkin Elmer) with 1 sec exposure slow speed, high gain and 2x binning.
# % is scaled to controls: 0 for no effect and ±100 for the full control effect; potency is read from the fitted curve at half-maximal effect.
Compound,"activity change, negative = growth inhibition",Potency
CCC1S/C(=N/N=C/c2ccco2)NC1=O (stereo unspecified),-3.68%,–
COC(=O)c1ccc(-n2cnc3ccccc32)nc1,0.376%,–
O=C(CCSCc1cccc(F)c1)NCc1ccccc1,-7.79%,–
CCc1ccc(NC(=O)C2CCCN2S(=O)(=O)c2ccc3nc(-c4ccccc4)[nH]c3c2)cc1 (stereo unspecified),–,23.1 µM (active)
Cc1nnc(SCC(=O)NNC(=O)c2ccc(Cl)cc2)n1CC1CCCO1 (stereo unspecified),-3.71%,–
Cc1ccc(S(=O)(=O)N2CCN(CC(=O)N/N=C/c3ccc(Br)s3)CC2)cc1,–,14.6 µM (active)
CCCN(CCC)CCNC(=O)Cn1cnc2sc(C)c(S(=O)(=O)N3CCC(C)CC3)c2c1=O,7.29%,–
CC(C)(C)CN1CCNC(=O)C1CC(=O)NC1Cc2ccccc2C1 (stereo unspecified),1.76%,–
O=C(NCc1ccccn1)c1cc(Br)ccc1Cl,-17.2%,–
CCOC(=O)c1sc2nc(SC)nc(-c3ccccc3)c2c1N,-8.81%,–
CCCCCCCCN1C(=O)[C@H](CC(=O)NCc2cccc3ccccc23)C[C@@]2(C(=O)OC)CCCCC=C12,–,20.6 µM (active)
CCn1c(SCC(=O)Nc2cccc(F)c2)nnc1-c1cc2cc(Br)ccc2o1,-17.3%,–
COc1ccc(C2(C#N)CCC(C(=O)O)CC2)cc1OC1CCCC1 (stereo unspecified),-28.1%,–
C=C[C@](C)(O)CCC1C(=C)CCC2[C@@](C)(CO)CCC[C@@]12C (stereo partly specified),–,18.4 µM (active)
C/C(=C/C(=O)N1CCN(C)CC1)C(=O)O,-3.36%,–
O=S(=O)(NCC1CCCO1)c1ccc2ccccc2c1 (stereo unspecified),-14.2%,–
COc1cccc(/C(C)=N/Nc2ncc(Cl)cc2Cl)c1,-17.6%,–
CC(OC(=O)CNC(=O)c1ccco1)C(=O)Nc1ccc(Cl)cn1 (stereo unspecified),-3.04%,–
COC(=O)c1sccc1NC(=S)Nc1ccc(C)cc1,-12.6%,–
Oc1ccc(-c2[nH]ncc2-c2nc3ccccc3s2)c(O)c1,10.6%,–
CCOC(=O)C1(Cc2cccc(OC)c2)CCN(C(C)CC(C)(C)O)CC1 (stereo unspecified),-28.5%,–
COCCNc1ncnc2c1nc1n2CCCC1,0.903%,–

Compound,"activity change, negative = growth inhibition",Potency
COc1cc(-c2nc(-c3ccncc3)no2)cc(OC)c1OC,0.674%,–
COC(=O)C1C(=O)NCC1c1ccc(C)cc1 (stereo unspecified),-5.08%,–
CC(=O)Nc1ccc(S(=O)(=O)N(C)CC(=O)NCCC2=CCCCC2)cc1,-7.69%,–
Cc1cccc(C(=O)NCc2nnc(SC(C)C(=O)Nc3nnc(C)s3)n2C)c1 (stereo unspecified),-10.8%,–
CC(C)Cc1cc(C(=O)Nc2cc(Br)ccc2O)no1,–,14.6 µM (active)
COc1ccc(NC(=O)CCCc2nnc3n(CCC(C)C)c(=O)c4sccc4n23)c(OC)c1,-34.1%,–
CCOc1ccc(N2C(=O)CN(c3cccc4ccccc34)C2=S)cc1,-24.5%,–
CCOC(=O)C1(Cc2cccc(OC)c2)CCCN(C(=O)CCSC)C1 (stereo unspecified),-24.5%,–
CCOc1cccc(C(=O)Nc2cccnc2)c1,-13%,–
CCc1nnc(NC(=O)C2CCCN2S(=O)(=O)c2ccccc2)s1 (stereo unspecified),4.37%,–
CCOC(=O)c1cccc(NS(=O)(=O)c2cc(-c3cnc(C)o3)ccc2OC)c1,–,6.51 µM (active)
O=C(c1ccccc1)N1CCN(C(=O)N2CCCCC2)CC1,–,inactive
Cc1cccc(NC(=O)C2CCCN(C(=O)Nc3ccc(F)cc3)C2)c1C (stereo unspecified),-19%,–
O=C(NC1=NCCS1)[C@H](Cc1ccccc1)N1C(=O)c2ccccc2C1=O,-17.9%,–
Nc1nc(O)c(CC(=O)O)s1,-6.12%,–
C=CCNC(=S)NNC(=O)c1cc(Cl)ccc1OC,3.87%,–
CCOC(=O)c1sc(NC(=O)CSc2ncccn2)c(C#N)c1C,-16%,–
CC(=O)Nc1ccc(OCC(O)CN2CCN(c3ccccc3Cl)CC2)cc1 (stereo unspecified),-24.4%,–
Cc1cccc(C)c1NC(=O)C1(N(C(=O)c2ccccn2)c2ccc(O)cc2)CCCCC1,3.63%,–
Cc1cc(NC(=O)COC(=O)COc2ccc(Cl)cc2C)c([N+](=O)[O-])cc1C,-40.4%,–
O=C(Cc1c[nH]c2ccccc12)N/N=C/c1cccc(F)c1,–,3.66 µM (active)
CCN(CC)C(=O)CSc1nnc(-c2cccc(OC)c2)o1,-15.7%,–

Compound,"activity change, negative = growth inhibition",Potency
COc1ccc(/C=C2\SC(=S)N(CCC(=O)N3CCOCC3)C2=O)cc1OC,-5.77%,–
CCOC(=O)[C@]12CCCC=C1N(CCC1=CCCCC1)C(=O)[C@H](CC(=O)N1CCCCC1)C2,–,5.17 µM (active)
CCOC(=O)[C@]12CCCC=C1N(CCC1=CCCCC1)C(=O)[C@H](CC(=O)N1CCOCC1)C2,–,16.4 µM (active)
Cc1ccc(C)c(NC(=O)CSc2nc3c(oc4ccccc43)c(=O)n2-c2ccccc2)c1,–,10.3 µM (active)
CN(CC(=O)O)C(=O)c1ccccc1,-4.58%,–
CCSc1ccccc1C(=O)NCc1ccc(OC)cc1,-8.91%,–
COc1cc([N+](=O)[O-])ccc1NC(=S)N1CCN(c2ccccn2)CC1,-15.4%,–
C=C1C(=O)[C@]23C[C@H]1CCC2[C@@]1(C)C(C[C@@H]3O)[C@](C)(C(=O)O)CC[C@@H]1O (stereo partly specified),–,6.51 µM (active)
CC(Oc1ccc(Cl)cc1)C(=O)Nc1ncccn1 (stereo unspecified),-16.2%,–
CC1=NN(C(=O)Cc2ccc(C)cc2)C(O)(c2cccnc2)C1 (stereo unspecified),-17.6%,–
O=C(c1cccc(Cl)c1)N1CCN(Cc2ccccc2)CC1,-24.6%,–
C=CCOC(=O)C1=C(C)N=C2SCCC(=O)N2C1/C=C/c1ccccc1OC (stereo unspecified),-1.5%,–
Cc1ccc(N(Cc2cc(=O)[nH]c3ccccc23)C(=O)CCl)cc1,–,2.31 µM (active)
Cc1ccccc1OS(=O)(=O)c1cccc([N+](=O)[O-])c1,-27.5%,–
CCCn1nc(NS(=O)(=O)c2ccc(F)cc2)c2cc3ccccc3nc21,16.6%,–
O=C(O)/C=C/c1ccc(S(=O)(=O)N2CCCCCC2)cc1,-0.963%,–
O=C(/C=N/O)Nc1ccccc1,-4.33%,–
COc1cc(C(=O)N2CCN(C3CCC(C)CC3)CC2)cc(OC)c1OC (stereo unspecified),5.51%,–
CCN1CCN(CCCNC(=O)c2ccc3c(c2)sc2nc(-c4ccc(OC)cc4)cn23)CC1,–,1.3 µM (active)
CN(C)S(=O)(=O)c1cc(C(=O)Nc2ccn(C)n2)c(Cl)cc1Cl,-0.996%,–
COC(=O)CN1C(C)=Nc2ccc(Br)cc2C1c1ccccc1 (stereo unspecified),-22.8%,–
COCCCN(C(=O)CSCc1ccc(C)cc1)c1c(N)n(Cc2ccccc2)c(=O)[nH]c1=O,-1.36%,–

Compound,"activity change, negative = growth inhibition",Potency
CC(C)Cc1cc(C(=O)NCCc2ccccc2)no1,-11.1%,–
Cc1cc(S(=O)(=O)NCc2ccccn2)c(Cl)cc1Cl,-22.2%,–
CCN(CC)C(=O)CCC(=O)Nc1ccc(C(=O)OC)cc1,1.08%,–
CCc1ccc(-c2cc(C)no2)cc1S(=O)(=O)NCCc1ccc(S(N)(=O)=O)cc1,-19.4%,–
O=C(Cn1nnc(-c2ccc3c(c2)OCO3)n1)NCc1ccco1,-1.69%,–
Cc1c(Br)c([N+](=O)[O-])nn1CC(=O)N1CCN(Cc2ccccc2)CC1,2.31%,–
Cc1ccc(CC2CC(=O)N(c3ccc4c(c3)OCCO4)C2=O)cc1 (stereo unspecified),-5.08%,–
CC(C)n1cnc2c(Nc3cccc(Cl)c3)nc(N(CCO)CCCO)nc21,–,14.6 µM (active)
O=C1C=C(c2ccnc3cc(Cl)ccc23)C[C@@H](c2ccc3c(c2)OCO3)C1,–,16.4 µM (active)
O=C(CS(=O)(=O)c1ccccc1)Nc1ccc(S(=O)(=O)Nc2ccccn2)cc1,-3.21%,–
CC(=O)N1CCN(CCN=CC2=C(O)CC(C)(C)CC2=O)CC1,-2.47%,–
CCC12CN3CC(CC)(CN(C1)C31C(=O)N(C)c3ccc(C)cc31)C2=O (stereo unspecified),-22.5%,–
Cc1nc2sc(C(c3ccco3)N3CCC4(CC3)OCCO4)c(O)n2n1 (stereo unspecified),1.96%,–
COCCN(CCOC)S(=O)(=O)c1ccc(C(=O)Nc2nc3c(s2)CCc2ccccc2-3)cc1,–,13 µM (active)
C#CCN1C(=O)C(O)(CC(=O)c2cc(OC)ccc2OC)c2ccccc21 (stereo unspecified),–,16.4 µM (active)
COC(=O)c1ccc(/C=C2/C(=O)Oc3ccccc32)cc1,-21.5%,–
O=C(Nc1nnc(CCOCCOCCc2nnc(NC(=O)c3ccco3)s2)s1)c1ccco1,-5.18%,–
Cc1nn(-c2ccccc2)c2[nH]c(C(F)(F)F)cc(=O)c12,-13.2%,–
CCc1noc(C)c1C(=O)NCCN1Cc2cc(OC)ccc2OC(CC)C1 (stereo unspecified),-17.5%,–
CC(=O)C(CC(=O)N1CCCC1)C(=O)Nc1ccc(Cl)cc1 (stereo unspecified),-8.38%,–
CC(C)(C)NC(=O)NC(=O)COC(=O)Cc1ccc(Cl)cc1Cl,-0.501%,–
COC(=O)c1ccc(/C=N\n2c(C)nnc2C)cc1,-0.419%,–

Compound,"activity change, negative = growth inhibition",Potency
O=C(Nc1cccc2cccnc12)c1cccc2c(Br)cccc12,-20.3%,–
C=CCNCCCCOc1ccccc1,-3.33%,–
CCC1OC(C2CC2)CC2=C1C(=O)OC(C)(C)O2 (stereo unspecified),-5.73%,–
Cc1ccc(-c2csc(NC(=O)Cn3[nH]c(=O)c4ccccc4c3=O)n2)cc1,–,16.4 µM (active)
Cc1c(CCC(=O)O)c(=O)oc2cc(OCc3ccc(Br)cc3)ccc12,17%,–
O=C(Nc1nnc(C2CC2)s1)C1=NN(C2CCS(=O)(=O)C2)C(=O)CC1 (stereo unspecified),12.2%,–
NNC(=O)COc1ccc(C2SCCS2)cc1,1.8%,–
CCN(CC)S(=O)(=O)c1ccc(Cl)c(C(=O)NCCN2CCOCC2)c1,-3.01%,–
NC(=O)CSC1=Nc2ccccc2C2=NC(CCC(=O)NCc3ccc(F)cc3)C(=O)N12 (stereo unspecified),-4.51%,–
CN(CC(=O)Nc1c(Cl)cccc1Cl)C(=O)CNC(=O)C1CCCCC1,-15.4%,–
COc1cccc(-c2cc(NC(C)=O)c3ncc(-c4cccc(C(C)=O)c4)n3c2)c1,–,23.1 µM (active)
COc1ccc(S(=O)(=O)n2nc(C)c(S(=O)(=O)N3CCOCC3)c2C)cc1,18.8%,–
CCCNC(=O)NC(=O)COC(=O)CC(NC(N)=O)c1ccc(Cl)cc1 (stereo unspecified),-0.325%,–
CCOc1ccccc1CNS(=O)(=O)c1cc(-c2cc(C)no2)ccc1C,-4.87%,–
COc1ccc2c(c1)CCC/C2=N\OC(=O)c1ccccc1F,-24.6%,–
CCC(=NC1CC(C)(C)NC(C)(C)C1)C1=C(O)CC(C)(C)CC1=O,-5.34%,–
O=C(/C=C/c1ccc(Cl)cc1)Nc1ccc(S(=O)(=O)Nc2ncccn2)cc1,0.921%,–
O=S(=O)(NC1CC2CCC1C2)c1ccc(Cl)cc1 (stereo unspecified),-3.07%,–
